In PubChem BioAssay (Tox21):
Inconclusive results are not listed. Entries that show only a call come without a potency. Values without a mark were called inactive. Calls of active or inactive are those of the source. Calls come from the whole dose curve; as a rule, active = well fitted curve in the direction sought with a large enough effect in the repeat runs; inconclusive = weak or mixed curves; inactive = no such curve, though single readings can be large; an effect the other way counts as inactive or inconclusive.

Test system: not listed separately
Assay: qHTS assay to identify small molecule antagonists of the constitutive androstane receptor (CAR) signaling pathway - cell viability counter screen (AID 1224837); note: nearly all actives have a fitted effect of over 45% in size
Details: HepG2-CYP2B6-hCAR viability, CellTiter-Fluor, 23 h, co-treated with 50 nM CITCO; series mostly up to 92.4 µM
In short: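 Cytotoxicity counter-screen: CellTiter-Fluor fluorescence after 23 h compound exposure (15-point qHTS) in double-stable HepG2-CYP2B6-hCAR cells, with 50 nM CITCO added.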

SMILES | Potency | activity change, negative = cytotoxicity
CN(CCOc1ccc(NS(C)(=O)=O)cc1)CCc1ccc(NS(C)(=O)=O)cc1 | inactive | –
CCCCCCOC(=O)CC | inactive | –
O=S(=O)(O)CCN1CCN(CCO)CC1 | inactive | –
Cc1cc(C(C)(C)C)c(O)c(C)c1CC1=NCCN1 | inactive | –
CC(C)(C)c1n[nH]c(=S)n(N)c1=O | inactive | –
CCC(C)NC(N)=O (centres undefined) | inactive | –
Oc1cn2c(n1)Nc1ccc(Cl)c(Cl)c1C2 | – | 5.38% [at 19 µM]
Cc1nc2n(c(=O)c1CCN1CCC(c3noc4cc(F)ccc34)CC1)CCC[C@H]2O | – | 1.56% [at 19 µM]
NS(=O)(=O)c1ccc(NC(=O)CCC(=O)O)cc1 | inactive | –
C=C(C)C(=O)OCC(C)(C)COC(=O)C(=C)C | inactive | –
CCCCCCCCSCC | inactive | –
C=C(C)C1CCC(C)(O)CC1 (centres undefined) | inactive | –
On1nnc2ccccc21 | inactive | –
NC(CO)C(=O)NNCc1ccc(O)c(O)c1O (centres undefined) | inactive | –
O=C(CCNNC(=O)c1ccncc1)NCc1ccccc1 | inactive | –
CC(C)NCC(O)COc1cccc2[nH]ccc12 (centres undefined) | inactive | –
N[C@@H](COP(=O)(O)O)C(=O)O | – | 10.4% [at 19 µM]
O=C1CC(c2ccc(Cl)cc2)CC(=O)N1 | inactive | –
CCOc1cc(NC(C)=O)ccc1C(=O)OC | inactive | –

SMILES | Potency | activity change, negative = cytotoxicity
CCOC(=O)c1ncn2c1CN(C)C(=O)c1cc(F)ccc1-2 | inactive | –
CC(C)N(c1ccccc1)C(C)C | inactive | –
CC(C)(C)c1nnc(NS(=O)(=O)c2ccc(N)cc2)s1 | inactive | –
C=CCCCCCCCCCCCC | inactive | –
CCCN1C[C@H](CSC)C[C@@H]2c3cccc4[nH]cc(c34)C[C@H]21 | inactive | –
CC(C)NCC(O)COc1ccc(COCCOC(C)C)cc1 (centres undefined) | inactive | –
COCCOCCOCCOCCOCCO | inactive | –
N#Cc1ccc(C(=O)O)cc1 | inactive | –
Cc1ccccc1C(=O)Nc1ccc(C(=O)N2CCCC(N(C)C)c3ccccc32)cc1 (centres undefined) | inactive | –
COCCOC(=O)C1=C(C)NC(C)=C(C(=O)OC(C)C)C1c1cccc([N+](=O)[O-])c1 (centres undefined) | inactive | –
CN1CCN(CC(=O)N2c3ccccc3C(=O)Nc3cccnc32)CC1 | – | 7.37% [at 8.39 µM]
CCCCCCCCOS(=O)(=O)O | inactive | –
CC(=O)NCc1c(I)c(NC(C)=O)c(I)c(C(=O)O)c1I | inactive | –
CC(C)C[C@H](NC(=O)CNC(=O)[C@H](Cc1ccc(O)cc1)NC(=O)[C@H](CO)NC(=O)[C@H](Cc1c[nH]c2ccccc12)NC(=O)[C@H](Cc1cnc[nH]1)NC(=O)[C@@H]1CCC(=O)N1)C(=O)N[C@@H](CCCN=C(N)N)C(=O)N1CCC[C@H]1C(=O)NCC(N)=O (stereo in doubt) | inactive | –
COc1cc(C(=S)N2CCOCC2)cc(OC)c1OC | inactive | –
COc1ccc(C2CNC(=O)C2)cc1OC1CCCC1 (centres undefined) | inactive | –
CC(C)(C)NC(N)=O | inactive | –
Cc1ccc(C=O)cc1C | inactive | –
CN1C(C)(C)CCCC1(C)C | inactive | –

Biological target: Nuclear receptor subfamily 1 group I member 3 (Homo sapiens) (UniProt Q14994)
Assay: qHTS assay to identify small molecule antagonists of the constitutive androstane receptor (CAR) signaling pathway (AID 1224838);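 note: HepG2 cells stably expressing hCAR with CYP2B6 luciferase reporter stimulated by CITCO; nearly all actives have a fitted effect of over 40% in size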
Details: HepG2-CYP2B6-hCAR luciferase, CITCO-stimulated, 24 h; series mostly up to 92.4 µM
In short: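 Antagonism measured as luciferase signal (ONE-Glo, 30 min, room temperature) in CAR-stimulated cells: HepG2-CYP2B6-hCAR double-stable line exposed 24 hr at 37 C to compound in a 15-point series plus 50 nM CITCO.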

Nuclear receptor subfamily 1 group I member 3 (Homo sapiens), sequence (Q14994 whole entry, looked up): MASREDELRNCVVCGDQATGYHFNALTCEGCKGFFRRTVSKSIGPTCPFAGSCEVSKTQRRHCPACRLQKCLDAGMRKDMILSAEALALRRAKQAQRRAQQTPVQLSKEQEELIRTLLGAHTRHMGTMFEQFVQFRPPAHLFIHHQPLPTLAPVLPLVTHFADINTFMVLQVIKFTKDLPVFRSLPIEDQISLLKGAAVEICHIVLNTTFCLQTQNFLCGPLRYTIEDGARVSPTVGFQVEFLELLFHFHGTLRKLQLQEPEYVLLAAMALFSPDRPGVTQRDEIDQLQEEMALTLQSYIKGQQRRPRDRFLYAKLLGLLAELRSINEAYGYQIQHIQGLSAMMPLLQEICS

SMILES | outcome | activity, negative = inhibition
CCCCCCOC(=O)CC | inactive | –
O=S(=O)(O)CCN1CCN(CCO)CC1 | inactive | –
Cc1cc(C(C)(C)C)c(O)c(C)c1CC1=NCCN1 | inactive | –
CC(C)(C)c1n[nH]c(=S)n(N)c1=O | inactive | –
CCC(C)NC(N)=O (centres undefined) | inactive | –
Oc1cn2c(n1)Nc1ccc(Cl)c(Cl)c1C2 | – | 39.2% [at 19 µM]
Cc1nc2n(c(=O)c1CCN1CCC(c3noc4cc(F)ccc34)CC1)CCC[C@H]2O | – | 20.8% [at 19 µM]
NS(=O)(=O)c1ccc(NC(=O)CCC(=O)O)cc1 | inactive | –
C=C(C)C(=O)OCC(C)(C)COC(=O)C(=C)C | inactive | –
CCCCCCCCSCC | inactive | –
C=C(C)C1CCC(C)(O)CC1 (centres undefined) | inactive | –
On1nnc2ccccc21 | inactive | –
O=C(CCNNC(=O)c1ccncc1)NCc1ccccc1 | inactive | –
CC(C)NCC(O)COc1cccc2[nH]ccc12 (centres undefined) | inactive | –
N[C@@H](COP(=O)(O)O)C(=O)O | – | 2.8% [at 19 µM]
O=C1CC(c2ccc(Cl)cc2)CC(=O)N1 | inactive | –

SMILES | outcome | activity, negative = inhibition
CCOc1cc(NC(C)=O)ccc1C(=O)OC | inactive | –
CC(C)N(c1ccccc1)C(C)C | inactive | –
CC(C)(C)c1nnc(NS(=O)(=O)c2ccc(N)cc2)s1 | inactive | –
C=CCCCCCCCCCCCC | inactive | –
CC(C)NCC(O)COc1ccc(COCCOC(C)C)cc1 (centres undefined) | inactive | –
COCCOCCOCCOCCOCCO | inactive | –
N#Cc1ccc(C(=O)O)cc1 | inactive | –
COCCOC(=O)C1=C(C)NC(C)=C(C(=O)OC(C)C)C1c1cccc([N+](=O)[O-])c1 (centres undefined) | inactive | –
CN1CCN(CC(=O)N2c3ccccc3C(=O)Nc3cccnc32)CC1 | – | -1.39% [at 8.39 µM]
CCCCCCCCOS(=O)(=O)O | inactive | –
CC(=O)NCc1c(I)c(NC(C)=O)c(I)c(C(=O)O)c1I | inactive | –
CC(C)C[C@H](NC(=O)CNC(=O)[C@H](Cc1ccc(O)cc1)NC(=O)[C@H](CO)NC(=O)[C@H](Cc1c[nH]c2ccccc12)NC(=O)[C@H](Cc1cnc[nH]1)NC(=O)[C@@H]1CCC(=O)N1)C(=O)N[C@@H](CCCN=C(N)N)C(=O)N1CCC[C@H]1C(=O)NCC(N)=O (stereo in doubt) | inactive | –
COc1cc(C(=S)N2CCOCC2)cc(OC)c1OC | inactive | –
CC(C)(C)NC(N)=O | inactive | –
Cc1ccc(C=O)cc1C | inactive | –
